# Test results reported in PubChem BioAssay (NCI).
# About 79,000 compounds went through this panel and 15% of them were active in at least one assay; those are over-represented in the sample as a whole. Calls of active or inactive are those of the source. No stated cut-off is given here; in the data, active means growth inhibition above about 70%; inactive means the rest.
# Assay: NCI Yeast Anticancer Drug Screen. Data for the wt2 strain (AID 169);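 further: 0% = growth of vehicle-treated yeast cultures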
# Details: S. cerevisiae wt2 strain growth inhibition; at 1.2 µM; hits give high values
# Procedure, shortened: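 Treated yeast vs. vehicle-treated yeast: growth inhibition determined.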
row,Compound,growth inhibition
1,O=CC=C(c1ccccc1)c1ccccc1,4% (inactive)
2,FC(F)(F)c1nc2nc(Cl)c(Cl)nc2n1CCCN1CCOCC1,-1% (inactive)
3,BrCC[P+](c1ccccc1)(c1ccccc1)c1ccccc1,-15% (inactive)
4,N#CSc1ccc(S(N)(=O)=O)cc1,-48% (inactive)
5,O=[N+]([O-])c1ccc2nc3ccccc3cc2c1,0% (inactive)
6,O=C(NC(Nc1ccc(F)c(Cl)c1)(C(F)(F)F)C(F)(F)F)C(C(F)(F)F)C(F)(F)F,1% (inactive)
7,O=C(/C=C\c1ccc(Cl)cc1Cl)c1cccs1,-5% (inactive)
8,O=C(NCCCCNCCCNC(=O)c1cc(-c2ccccc2)nc2ccccc12)c1cc(-c2ccccc2)nc2ccccc12,2% (inactive)
9,NC(=NCc1ccccc1)N/N=C\c1ccnc2ccccc12,-2% (inactive)
10,CCCCN(CCCC)CCSc1ccc(Cl)cc1,-5% (inactive)
11,COc1cc(C2C3=C(COC3=O)Oc3cc4c(cc32)OCO4)ccc1O (centres undefined),-2% (inactive)
12,C#CCCCc1ccccc1,-52% (inactive)
13,CCc1ccc(NS(=O)(=O)c2ccccc2)c([N+](=O)[O-])c1,-1% (inactive)
14,COc1ccc(C2c3cc4c(cc3OC(C)(O)C2C)OCO4)c(OC)c1 (centres undefined),-2% (inactive)
15,COC(=O)c1ccc(CCC2=CC(=O)C(Br)=CC2=O)cc1,-12% (inactive)
16,NNC(=O)CCc1ccc2ccc3ccccc3c2c1,-1% (inactive)
17,Cn1c2ccccc2c(=O)c2cc(NC(=O)CCCCC(=O)Nc3ccc4c(c3)c(=O)c3ccccc3n4C)ccc21,-3% (inactive)
18,CC(CC(C)(C)[N+](C)(C)C)[N+](C)(C)C (centres undefined),-1% (inactive)
19,CC1CCN(CCC(=O)c2ccc(Cl)cc2)CC1,0% (inactive)
20,CCCCCCCCCCCCCCC(C(=O)[O-])[n+]1ccccc1 (centres undefined),0% (inactive)

row,Compound,growth inhibition
1,CNC1C(OC2C(OC3C(O)C(O)C(N=C(N)N)C(O)C3N=C(N)N)OC(C)C2(O)CO)OC(CO)C(O)C1O (centres undefined),-3% (inactive)
2,O=C(O)c1ccccc1-c1ccccc1C(=O)Nc1ccc2c(c1)Cc1ccccc1-2,3% (inactive)
3,O=[N+]([O-])c1cccc2nc3ccccc3c(NCCCN3CCOCC3)c12,-1% (inactive)
4,C=CC(C)(O)CCC1C(=C)C(O)CC2C(C)(C)CCCC12C (centres undefined),-2% (inactive)
5,CN1c2ccc(Cl)cc2C(=O)NC1c1ccc([N+](=O)[O-])s1 (centres undefined),7% (inactive)
6,[O-][n+]1c2ccc(O)cc2nc2ccc(Br)cc21,3% (inactive)
7,O=C1c2ccccc2-c2nc3ccccc3nc21,-25% (inactive)
8,CCCCN1C(=O)N(c2ccc(OCC)cc2)C2N(CCCC)C1C(C)(C)C2(C)C (centres undefined),-3% (inactive)
9,CO[C@H]1C[C@](C)(O)Cc2cc3c(c(O)c21)C(=O)c1c(O)cc2c(c1C3=O)O[C@@H]1O[C@@]2(C)[C@H](O)[C@@H](N(C)C)[C@@H]1O,-19% (inactive)
10,COc1cc2c(cc1[N+](=O)[O-])C(=O)C(Br)(Br)CCC2,6% (inactive)
11,O=C1OC(CCl)CN1/N=C/c1ccc([N+](=O)[O-])o1 (centres undefined),2% (inactive)
12,CN(C)CCOc1ccc2c(c1)C/C(=C/c1ncc([N+](=O)[O-])n1C)C2=O,-40% (inactive)
13,CCCCCCCCCCCCCCCCCCN(C)CC(COP(=O)([O-])OCC[N+](C)(C)C)OC (centres undefined),-1% (inactive)
14,CC(C)c1ccccc1NC(=O)/C(Cl)=C(\Cl)C(=O)O,1% (inactive)
15,O=[N+]([O-])C(=C(Sc1ccccc1)Sc1ccccc1)C(Cl)=C(Cl)Cl,1% (inactive)
16,C(=C\c1ccccc1)/COc1ccccc1C(N1CCOCC1)n1nc2ccccc2n1 (centres undefined),-4% (inactive)
17,O=C1C(Nc2ccccc2)=C(Oc2ccccc2)C(=O)c2ccccc21,-10% (inactive)
18,CCN(CC)CCN1C(=O)c2cccc3cc(OC)cc(c23)C1=O,-23% (inactive)
19,CN(C)Cc1cc(N=Nc2ccc(Cl)cc2)cc(CN(C)C)c1O,5% (inactive)
